According to PubChem BioAssay (Tox21):
Calls of active or inactive are those of the source. Unless noted, calls follow the shape of the dose curve; as a rule, active = well fitted curve in the direction sought with a large enough effect in the repeat runs; inconclusive = weak or mixed curves; inactive = no such curve, though single readings can be large; an effect the other way counts as inactive or inconclusive.

Key:
[1] = qHTS assay to identify small molecule antagonists of the thyroid receptor (TR) signaling pathway - cell viability counter screen (AID 743064); also: nearly all actives have a fitted effect of over 50% in size; also: potency is read from the fitted curve at half-maximal effect
In short: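 CellTiter-Fluor readout, 30 min at 37 °C/5% CO2, following 23.5 h incubation of GH3.TRE-Luc cells with test compound and 1 nM T3 (final).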

[2] = qHTS assay to identify small molecule antagonists of the thyroid receptor (TR) signaling pathway (AID 743065); also: nearly all actives have a fitted effect of over 55% in size; also: potency is read from the fitted curve at half-maximal effect
In short: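 GH3.TRE-Luc rat pituitary cells carrying two TR response elements driving luciferase were plated for 4 h, given compound plus 1 nM T3 (final), and incubated 23.5 h at 37 C. ONE-Glo luminescence measured reporter inhibition; CellTiter-Fluor fluorescence tracked cytotoxicity.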

[3] = tested on: thyroid hormone receptor (rat, GH3 cells); experiment: qHTS assay to identify small molecule agonists of the thyroid receptor (TR) signaling pathway (AID 743066; calls by dose curve; also: potency is read from the fitted curve at half-maximal effect)
[4] = molecular target: Estrogen receptor (Homo sapiens) (UniProt P03372); experiment: qHTS assay to identify small molecule antagonists of the estrogen receptor alpha (ER-alpha) signaling pathway (AID 743069; active = well fitted curve in the direction sought with a large enough effect in the signal ratio in the repeat runs, not every such curve was filed as active; inconclusive = weak or mixed curves, or effect the other way; inactive = no such curve, though single readings can be large or run the other way; the % refers to the signal ratio; also: potency is read from the fitted curve at half-maximal effect)
Chain of Estrogen receptor (Homo sapiens) (P03372 whole entry, looked up): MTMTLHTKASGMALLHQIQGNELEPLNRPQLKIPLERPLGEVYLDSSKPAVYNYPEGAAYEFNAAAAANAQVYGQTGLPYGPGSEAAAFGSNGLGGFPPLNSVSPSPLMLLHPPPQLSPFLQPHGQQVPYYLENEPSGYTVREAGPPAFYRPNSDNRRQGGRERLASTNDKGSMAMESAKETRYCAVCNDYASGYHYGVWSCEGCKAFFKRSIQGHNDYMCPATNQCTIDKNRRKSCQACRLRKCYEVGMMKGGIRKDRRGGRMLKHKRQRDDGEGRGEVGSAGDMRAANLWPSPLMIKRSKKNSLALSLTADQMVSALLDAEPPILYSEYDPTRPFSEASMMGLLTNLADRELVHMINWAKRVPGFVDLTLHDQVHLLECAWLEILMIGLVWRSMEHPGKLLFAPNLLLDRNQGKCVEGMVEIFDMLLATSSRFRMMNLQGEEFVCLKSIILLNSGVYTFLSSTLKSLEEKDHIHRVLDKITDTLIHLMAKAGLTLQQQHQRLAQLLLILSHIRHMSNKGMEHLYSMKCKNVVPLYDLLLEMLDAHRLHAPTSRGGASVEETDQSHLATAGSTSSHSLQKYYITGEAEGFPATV
In short: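 HEK293 cells stably carrying an ER-alpha-UAS-bla beta-lactamase reporter were pre-cultured overnight in 2% charcoal-stripped FBS medium. Test compounds in DMSO were added together with 17beta-estradiol for 18 hr at 37C. Read-out was fluorescence after 2 hr with LiveBLAzer B/G FRET substrate at room temperature.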

[5] = molecular target: Estrogen receptor (Homo sapiens) (UniProt P03372); experiment: qHTS assay to identify small molecule agonists of the estrogen receptor alpha (ER-alpha) signaling pathway (AID 743075; calls by dose curve)
[6] = qHTS assay to identify small molecule antagonists of the estrogen receptor alpha (ER-alpha) signaling pathway using the BG1 cell line - cell viability counter screen (AID 743081);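 also: compound given together with 17beta-estradiol as the ER stimulus; nearly all actives have a fitted effect of over 45% in size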; also: potency is read from the fitted curve at half-maximal effect
Aromatase (Homo sapiens) = Aromatase (Homo sapiens) (UniProt P11511); experiment: qHTS assay to identify aromatase inhibitors (AID 743083); also: nearly all actives have a fitted effect of over 55% in size; also: potency is read from the fitted curve at half-maximal effect
Chain of Aromatase (Homo sapiens) (P11511 whole entry, looked up): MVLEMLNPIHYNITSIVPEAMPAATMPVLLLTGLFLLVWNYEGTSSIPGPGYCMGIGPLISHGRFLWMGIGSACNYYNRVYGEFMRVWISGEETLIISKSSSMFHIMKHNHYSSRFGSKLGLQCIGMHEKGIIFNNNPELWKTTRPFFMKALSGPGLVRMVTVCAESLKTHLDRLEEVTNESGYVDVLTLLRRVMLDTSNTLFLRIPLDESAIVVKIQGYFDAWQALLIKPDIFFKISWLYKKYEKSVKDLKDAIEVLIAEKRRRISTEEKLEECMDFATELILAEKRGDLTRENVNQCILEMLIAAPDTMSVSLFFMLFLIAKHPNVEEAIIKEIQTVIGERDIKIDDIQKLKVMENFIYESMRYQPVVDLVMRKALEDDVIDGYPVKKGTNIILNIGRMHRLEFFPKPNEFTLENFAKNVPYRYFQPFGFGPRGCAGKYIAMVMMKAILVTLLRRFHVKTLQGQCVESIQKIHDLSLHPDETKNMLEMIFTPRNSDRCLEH

[7] = qHTS assay to identify aromatase inhibitors - cell viability counter screen (AID 743084);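 also: cells stimulated with testosterone during compound exposure; nearly all actives have a fitted effect of over 55% in size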; also: potency is read from the fitted curve at half-maximal effect
[8] = molecular target: Aryl hydrocarbon receptor (Homo sapiens) (UniProt P35869); experiment: qHTS assay to identify small molecule that activate the aryl hydrocarbon receptor (AhR) signaling pathway (AID 743085); also: nearly all actives have a fitted effect of over 15% in size; also: potency is read from the fitted curve at half-maximal effect;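 as to activation: HG2L7.5c1 human HepG2 liver cells with stably integrated DRE-driven firefly reporter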
Chain of Aryl hydrocarbon receptor (Homo sapiens) (P35869 whole entry, looked up): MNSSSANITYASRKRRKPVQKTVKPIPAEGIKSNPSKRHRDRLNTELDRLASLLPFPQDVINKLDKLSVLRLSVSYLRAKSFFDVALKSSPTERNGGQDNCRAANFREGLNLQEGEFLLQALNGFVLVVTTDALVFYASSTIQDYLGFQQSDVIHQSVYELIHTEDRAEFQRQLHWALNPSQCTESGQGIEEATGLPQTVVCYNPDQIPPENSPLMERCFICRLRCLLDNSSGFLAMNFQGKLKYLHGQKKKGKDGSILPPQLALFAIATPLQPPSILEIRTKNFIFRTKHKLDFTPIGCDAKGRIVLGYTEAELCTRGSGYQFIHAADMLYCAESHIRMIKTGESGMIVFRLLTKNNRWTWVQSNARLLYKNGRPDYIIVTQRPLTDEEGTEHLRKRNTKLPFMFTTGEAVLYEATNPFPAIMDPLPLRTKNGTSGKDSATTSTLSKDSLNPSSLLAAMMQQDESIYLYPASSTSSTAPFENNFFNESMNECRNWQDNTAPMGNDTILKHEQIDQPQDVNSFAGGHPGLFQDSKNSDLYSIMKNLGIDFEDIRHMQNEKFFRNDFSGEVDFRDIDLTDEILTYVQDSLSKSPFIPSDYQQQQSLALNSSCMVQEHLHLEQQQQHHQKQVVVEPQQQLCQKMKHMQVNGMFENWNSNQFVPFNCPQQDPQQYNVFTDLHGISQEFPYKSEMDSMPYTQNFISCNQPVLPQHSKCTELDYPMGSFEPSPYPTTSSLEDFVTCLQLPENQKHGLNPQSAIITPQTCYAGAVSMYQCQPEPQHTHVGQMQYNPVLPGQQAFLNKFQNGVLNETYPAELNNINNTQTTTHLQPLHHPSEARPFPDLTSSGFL
In short: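 Stably transfected human liver carcinoma cells (HG2L7.5c1; 20 DRE-firefly luciferase) were incubated 5 h, dosed, and kept 24 h at 37C. Agonism was scored from increased luciferase luminescence.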

[9] = molecular target: Peroxisome proliferator-activated receptor gamma (Homo sapiens) (UniProt P37231); experiment: qHTS assay to identify small molecule agonists of the peroxisome proliferator-activated receptor gamma (PPARg) signaling pathway (AID 743094; active = well fitted activation curve with a large enough effect in the signal ratio in the repeat runs, not every such curve was filed as active; inconclusive = weak or mixed curves, or effect the other way; inactive = no such curve, though single readings can be large or run the other way; the % refers to the signal ratio)
Chain of Peroxisome proliferator-activated receptor gamma (Homo sapiens) (P37231 whole entry, looked up): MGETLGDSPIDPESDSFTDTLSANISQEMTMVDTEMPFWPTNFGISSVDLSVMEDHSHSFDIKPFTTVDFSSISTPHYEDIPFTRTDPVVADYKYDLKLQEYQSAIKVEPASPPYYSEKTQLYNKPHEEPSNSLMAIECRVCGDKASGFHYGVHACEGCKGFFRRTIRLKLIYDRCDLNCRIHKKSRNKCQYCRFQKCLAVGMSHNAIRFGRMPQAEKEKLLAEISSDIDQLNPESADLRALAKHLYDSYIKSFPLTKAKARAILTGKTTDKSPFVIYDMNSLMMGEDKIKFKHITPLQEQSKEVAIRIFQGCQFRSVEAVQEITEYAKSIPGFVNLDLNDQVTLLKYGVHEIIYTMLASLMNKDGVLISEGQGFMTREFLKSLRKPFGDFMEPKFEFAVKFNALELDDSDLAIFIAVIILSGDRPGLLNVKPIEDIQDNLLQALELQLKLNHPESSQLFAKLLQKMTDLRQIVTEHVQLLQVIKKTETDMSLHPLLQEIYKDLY
In short: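 GeneBLAzer PPARg UAS-bla HEK293H cells carrying a stably integrated beta-lactamase reporter were pre-incubated 5 h at 37C, then exposed to compounds in DMSO for 17 h at 37C; LiveBLAzer B/G FRET substrate was added for 1 h at room temperature and fluorescence read.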

[10] = qHTS assay to identify small molecule phospholipidosis (PLD) inducers (AID 1259344; active = well fitted curve in the direction sought with a large enough effect; inconclusive = small, poorly fitted or top-dose-only effect, or another doubt; inactive = no such curve, though single readings can be large; an effect the other way counts as inactive or inconclusive)
In short: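 HepG2 cells on collagen I, attached 4 h at 37 C, were co-treated with compound and LipidTOX Red dye for 24 h at 37 C, then fixed with paraformaldehyde plus Hoechst 33342 and imaged by high-content microscopy for phospholipid accumulation.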

[11] = molecular target: Nuclear receptor subfamily 1 group I member 2 (Rattus norvegicus) (UniProt Q9R1A7); experiment: Rat pregnane X receptor (rPXR) activation by small molecules, qHTS assay (AID 1346983); conditions: rPXR luciferase reporter cells, One-Glo luminescence, 24 h; max activation: active compounds read high; also: nearly all actives have a fitted effect of over 20% in size; also: potency is read from the fitted curve at half-maximal effect
Chain of Nuclear receptor subfamily 1 group I member 2 (Rattus norvegicus) (Q9R1A7 whole entry, looked up): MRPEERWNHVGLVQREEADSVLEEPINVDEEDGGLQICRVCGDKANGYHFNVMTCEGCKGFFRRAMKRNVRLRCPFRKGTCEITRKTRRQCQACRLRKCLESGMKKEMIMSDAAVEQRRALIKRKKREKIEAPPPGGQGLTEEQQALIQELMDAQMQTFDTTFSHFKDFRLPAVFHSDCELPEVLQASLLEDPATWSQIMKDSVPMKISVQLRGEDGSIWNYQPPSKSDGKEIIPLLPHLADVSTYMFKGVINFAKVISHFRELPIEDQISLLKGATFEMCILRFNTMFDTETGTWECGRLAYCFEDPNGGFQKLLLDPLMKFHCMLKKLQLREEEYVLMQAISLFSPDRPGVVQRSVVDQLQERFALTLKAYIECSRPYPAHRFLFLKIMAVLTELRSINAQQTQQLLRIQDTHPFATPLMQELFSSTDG
In short: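 Cell-based rPXR luciferase reporter assay, 2,000 cells per well, rested 5hr at 37 C before compound addition in DMSO, then 24 hr at 37 C. One-Glo reagent was added and luminescence read after 30 min at room temperature.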

[12] = molecular target: Nuclear receptor subfamily 1 group I member 2 (Homo sapiens) (UniProt O75469); experiment: CYP3A4 induction through human pregnane X receptor (PXR) by small molecules, qHTS assay (AID 1346984); also: nearly all actives have a fitted effect of over 40% in size
In short: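 DPX-2 cells (HepG2 co-transfected with PXR and CYP3A4 promoter-luciferase) treated with compounds 24 h at 37C; luciferin-IPA CYP3A4 substrate 3uM final added for 3 h, then One-Glo; luminescence read. qHTS format.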

[13] = molecular target: Nuclear receptor subfamily 1 group I member 2 (Homo sapiens) (UniProt O75469); experiment: Human pregnane X receptor (PXR) activation by small molecules, qHTS assay (AID 1346985); also: nearly all actives have a fitted effect of over 40% in size; also: potency is read from the fitted curve at half-maximal effect
In short: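 DPX-2 cells (HepG2 co-transfected with a PXR response element and a CYP3A4-promoter luciferase construct) were seeded at 2,000 per well, rested 5 hr at 37C, then exposed to DMSO-dissolved compounds for 24 hr. Activation was read as luciferase luminescence.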

[14] = qHTS assay to identify small molecule antagonists of the estrogen receptor alpha (ER-alpha) signaling pathway - cell viability counter screen (AID 743074; calls by dose curve; also: nearly all actives have a fitted effect of over 45% in size)
[15] = qHTS assay to identify small molecule that activate the aryl hydrocarbon receptor (AhR) signaling pathway - cell viability counter screen (AID 743086);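 also: HepG2 liver cells carrying the AhR DRE luciferase reporter; nearly all actives have a fitted effect of over 45% in size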
In short: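 HepG2-AhR-luc (HG2L7.5c1) cells, 4000/well, were preincubated 5 h at 37C, exposed to compound in qHTS format for 24 hr at 37C, then given CellTiter-Fluor for 30 min; viability was read as fluorescence in the reporter wells.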

[16] = molecular target: Estrogen receptor (Homo sapiens) (UniProt P03372); experiment: qHTS assay to identify small molecule agonists of the estrogen receptor alpha (ER-alpha) signaling pathway using the BG1 cell line (AID 743079); conditions: BG1Luc4E2 cells, ERE-luciferase agonist, 22 h; activation: at 70.3 µM (top of the series); also: nearly all actives have a fitted effect of over 20% in size; also: potency is read from the fitted curve at half-maximal effect
[17] = qHTS assay to identify small molecule antagonists of the estrogen receptor alpha (ER-alpha) signaling pathway using the BG1 cell line (AID 743080; calls by dose curve;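 also: BG1 cells stimulated with 17beta-estradiol alongside compound; nearly all actives have a fitted effect of over 25% in size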; also: potency is read from the fitted curve at half-maximal effect)
In short: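 After 5 days in phenol-red-free 10% charcoal-stripped FBS medium, BG1-Luc-4E2 cells were seeded, left 24 h at 37 C, co-treated with compounds and 17beta-estradiol for 21.5 h, then assayed for viability and luciferase.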
% is scaled to controls: 0 for no effect and ±100 for the full control effect.

Cc1cc(-c2ccc(N=Nc3c(S(=O)(=O)O)cc4cc(S(=O)(=O)O)cc(N)c4c3O)c(C)c2)ccc1N=Nc1c(S(=O)(=O)O)cc2cc(S(=O)(=O)O)cc(N)c2c1O
active: Potency [1] 23.7 µM | Potency [2] 11.9 µM | Potency [6] 21.1 µM | Potency (Aromatase (Homo sapiens)) 11.9 µM | Potency [7] 13.3 µM
inactive: Potency [3] | Potency [4] | Potency [5] | Potency [8] | Potency [9] | Potency [10] | max activation [11] -20.2% | Potency [12] | Potency [13]

CC(C)(CO)[C@@H](O)C(=O)NCCCC(=O)O
inactive: Potency [1] | Potency [2] | Potency [3] | Potency [4] | Potency [14] | Potency [5] | Potency [6] | Potency (Aromatase (Homo sapiens)) | Potency [7] | Potency [8] | Potency [15] | Potency [9] | Potency [10] | max activation [11] -8.61% | Potency [12] | Potency [13]

Nc1nc2[nH]cc(CCc3ccc(C(=O)N[C@@H](CCC(=O)O)C(=O)O)cc3)c2c(=O)[nH]1
inactive: Potency [1] | Potency [2] | Potency [3] | Potency [4] | Potency [5] | Potency [16] | Potency [17] | Potency [6] | Potency (Aromatase (Homo sapiens)) | Potency [7] | Potency [8] | Potency [15] | Potency [9] | Potency [10] | max activation [11] -1.09% | Potency [12] | Potency [13]

CCCc1nc(C(C)(C)O)c(C(=O)OCc2oc(=O)oc2C)n1Cc1ccc(-c2ccccc2-c2nn[nH]n2)cc1
inactive: Potency [1] | Potency [2] | Potency [3] | Potency [14] | Potency [6] | Potency (Aromatase (Homo sapiens)) | Potency [7] | Potency [8] | Potency [15] | Potency [9] | Potency [10] | max activation [11] -4.8% | Potency [12] | Potency [13]

C[C@@H]1C[C@H]2[C@@H]3CCC4=CC(=O)C=C[C@]4(C)[C@@]3(F)[C@@H](O)C[C@]2(C)[C@@]1(O)C(=O)COC(=O)c1cccc(S(=O)(=O)O)c1
active: Potency [16] 15 µM | Potency [11] 10 µM
inactive: Potency [1] | Potency [2] | Potency [3] | Potency [14] | Potency [5] | Potency [6] | Potency (Aromatase (Homo sapiens)) | Potency [7] | Potency [15] | Potency [9] | Potency [10] | Potency [12] | Potency [13]

CC[C@@]1(O)C(=O)OCc2c1cc1n(c2=O)Cc2cc3c([N+](=O)[O-])cccc3nc2-1
inactive: Potency [3] | Potency [14] | Potency [5] | Potency [10] | Potency [12] | Potency [13]
active: Potency [1] 2.37 µM | Potency [2] 0.473 µM | Potency [4] 4.77 µM [inconclusive] | Potency [17] 0.266 µM | Potency (Aromatase (Homo sapiens)) 0.596 µM | Potency [11] 6.31 µM

Cc1ccc(S(=O)(=O)NC(=O)N[C@@H](C)Cc2ccccc2)cc1
inactive: Potency [1] | Potency [2] | Potency [3] | Potency [14] | Potency [6] | Potency (Aromatase (Homo sapiens)) | Potency [7] | Potency [8] | Potency [15] | Potency [9] | Potency [10] | max activation [11] 4.79% | Potency [12] | Potency [13]

C=C(NC(=O)C(=C)NC(=O)c1csc(C2=N[C@@H]3c4csc(n4)[C@H]4NC(=O)c5csc(n5)[C@H]([C@](C)(O)[C@@H](C)O)NC(=O)[C@H]5CSC(=N5)C(=CC)NC(=O)C([C@@H](C)O)NC(=O)c5csc(n5)[C@]3(CC2)NC(=O)[C@H](C)NC(=O)C(=C)NC(=O)[C@H](C)NC(=O)C([C@@H](C)CC)NC2C=Cc3c([C@H](C)O)cc(nc3C2O)C(=O)O[C@@H]4C)n1)C(N)=O (some centres not stated)
inactive: Potency [14] | Potency [16] | Potency [17] | Potency (Aromatase (Homo sapiens)) | Potency [8] | Potency [10] | max activation [11] -3.21% | Potency [12] | Potency [13]
active: Potency [1] 8.04 µM | Potency [2] 12.7 µM | Potency [3] 5.69 µM | Potency [7] 11.4 µM

NC(=S)N=Nc1ccc(NN=C(N)N)cc1
active: Potency [1] 23.7 µM | Potency [2] 26.6 µM | Potency [6] 26.6 µM | Potency [7] 23.7 µM | Potency [8] 11.9 µM
inactive: Potency [3] | Potency [14] | Potency [5] | Potency [16] | Potency [17] | Potency [10] | max activation [11] -0.862% | Potency [12] | Potency [13]

O=C(OCc1ccccc1)c1cccnc1
inactive: Potency [1] | Potency [2] | Potency [3] | Potency [4] | Potency [5] | Potency [16] | Potency [17] | Potency [6] | Potency (Aromatase (Homo sapiens)) | Potency [7] | Potency [15] | Potency [9] | Potency [10] | max activation [11] 6.76% | Potency [12] | Potency [13]

CC(=O)OCC(=O)[C@@]12OC3(CCCC3)O[C@@H]1C[C@H]1[C@@H]3CCC4=CC(=O)C=C[C@]4(C)[C@@]3(F)[C@@H](O)C[C@@]12C
inactive: Potency [1] | Potency [2] | Potency [3] | Potency [4] | Potency [14] | Potency [5] | Potency (Aromatase (Homo sapiens)) | Potency [7] | Potency [8] | Potency [15] | Potency [9] | Potency [10] | Potency [12]
active: Potency [11] 25.1 µM | Potency [13] 14.1 µM

CS(=O)(=O)c1ccc(C2=C(c3ccccc3)C(=O)OC2)cc1
inactive: Potency [1] | Potency [2] | Potency [3] | Potency [14] | Potency [6] | Potency (Aromatase (Homo sapiens)) | Potency [7] | Potency [8] | Potency [15] | Potency [9] | Potency [10] | max activation [11] -0.681% | Potency [12] | Potency [13]

CC(C)(C)c1ccc(CN2CCN(C(c3ccccc3)c3ccc(Cl)cc3)CC2)cc1 (configuration not stated)
inactive: Potency [3] | Potency [5] | Potency [17] | Potency [6] | Potency [7] | Potency [8] | Potency [15] | Potency [10] | max activation [11] 10.7% | Potency [12] | Potency [13]
active: Potency [1] 33.5 µM | Potency [2] 21.1 µM
